Activity calls are given as the source filed them.
Key:
[1] = small molecules captured by biotinylated probe aFSTL3 – biochemical, small-molecule microarray, fluorescence 635/667, stem cell growth factor project, primary screen (AID 1064); conditions: higher = more signal;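 also: measures binding of the biotinylated anti-FSTL3 antibody to printed compounds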
[2] = binders from COS7 lysate, DM2A8 probe, primary screen, torsin A project, cell lysate, small-molecule microarray, fluorescence 635/667 (AID 1065); conditions: higher = more signal, COS7 lysate expressing mutant human TOR1A
[3] = small molecules captured by biotinylated probe aFGF2 – biochemical, small-molecule microarray, fluorescence 635/667, stem cell growth factor project, primary screen (AID 1067); conditions: higher = more signal;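 also: measures binding of biotinylated aFGF2 protein to printed compounds on slides; z-score merges feature fluorescence and signal-to-noise across triplicate slides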
[4] = small molecules captured by biotinylated probe aFGF10 – biochemical, small-molecule microarray, fluorescence 635/667, stem cell growth factor project, primary screen (AID 1071); conditions: higher = more signal;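 also: score merges 667 nm spot intensity and signal to noise from triplicate slides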
[5] = target: Neurogenic locus notch homolog protein 2 (Homo sapiens) (UniProt Q04721); assay: small molecules binding Notch2 protein – biochemical, small-molecule microarray, 635 nm fluorescence, stem cell growth factors, primary screen (AID 1073); conditions: higher = more signal
Sequence of Neurogenic locus notch homolog protein 2 (Homo sapiens) (Q04721 whole entry, looked up, canonical isoform): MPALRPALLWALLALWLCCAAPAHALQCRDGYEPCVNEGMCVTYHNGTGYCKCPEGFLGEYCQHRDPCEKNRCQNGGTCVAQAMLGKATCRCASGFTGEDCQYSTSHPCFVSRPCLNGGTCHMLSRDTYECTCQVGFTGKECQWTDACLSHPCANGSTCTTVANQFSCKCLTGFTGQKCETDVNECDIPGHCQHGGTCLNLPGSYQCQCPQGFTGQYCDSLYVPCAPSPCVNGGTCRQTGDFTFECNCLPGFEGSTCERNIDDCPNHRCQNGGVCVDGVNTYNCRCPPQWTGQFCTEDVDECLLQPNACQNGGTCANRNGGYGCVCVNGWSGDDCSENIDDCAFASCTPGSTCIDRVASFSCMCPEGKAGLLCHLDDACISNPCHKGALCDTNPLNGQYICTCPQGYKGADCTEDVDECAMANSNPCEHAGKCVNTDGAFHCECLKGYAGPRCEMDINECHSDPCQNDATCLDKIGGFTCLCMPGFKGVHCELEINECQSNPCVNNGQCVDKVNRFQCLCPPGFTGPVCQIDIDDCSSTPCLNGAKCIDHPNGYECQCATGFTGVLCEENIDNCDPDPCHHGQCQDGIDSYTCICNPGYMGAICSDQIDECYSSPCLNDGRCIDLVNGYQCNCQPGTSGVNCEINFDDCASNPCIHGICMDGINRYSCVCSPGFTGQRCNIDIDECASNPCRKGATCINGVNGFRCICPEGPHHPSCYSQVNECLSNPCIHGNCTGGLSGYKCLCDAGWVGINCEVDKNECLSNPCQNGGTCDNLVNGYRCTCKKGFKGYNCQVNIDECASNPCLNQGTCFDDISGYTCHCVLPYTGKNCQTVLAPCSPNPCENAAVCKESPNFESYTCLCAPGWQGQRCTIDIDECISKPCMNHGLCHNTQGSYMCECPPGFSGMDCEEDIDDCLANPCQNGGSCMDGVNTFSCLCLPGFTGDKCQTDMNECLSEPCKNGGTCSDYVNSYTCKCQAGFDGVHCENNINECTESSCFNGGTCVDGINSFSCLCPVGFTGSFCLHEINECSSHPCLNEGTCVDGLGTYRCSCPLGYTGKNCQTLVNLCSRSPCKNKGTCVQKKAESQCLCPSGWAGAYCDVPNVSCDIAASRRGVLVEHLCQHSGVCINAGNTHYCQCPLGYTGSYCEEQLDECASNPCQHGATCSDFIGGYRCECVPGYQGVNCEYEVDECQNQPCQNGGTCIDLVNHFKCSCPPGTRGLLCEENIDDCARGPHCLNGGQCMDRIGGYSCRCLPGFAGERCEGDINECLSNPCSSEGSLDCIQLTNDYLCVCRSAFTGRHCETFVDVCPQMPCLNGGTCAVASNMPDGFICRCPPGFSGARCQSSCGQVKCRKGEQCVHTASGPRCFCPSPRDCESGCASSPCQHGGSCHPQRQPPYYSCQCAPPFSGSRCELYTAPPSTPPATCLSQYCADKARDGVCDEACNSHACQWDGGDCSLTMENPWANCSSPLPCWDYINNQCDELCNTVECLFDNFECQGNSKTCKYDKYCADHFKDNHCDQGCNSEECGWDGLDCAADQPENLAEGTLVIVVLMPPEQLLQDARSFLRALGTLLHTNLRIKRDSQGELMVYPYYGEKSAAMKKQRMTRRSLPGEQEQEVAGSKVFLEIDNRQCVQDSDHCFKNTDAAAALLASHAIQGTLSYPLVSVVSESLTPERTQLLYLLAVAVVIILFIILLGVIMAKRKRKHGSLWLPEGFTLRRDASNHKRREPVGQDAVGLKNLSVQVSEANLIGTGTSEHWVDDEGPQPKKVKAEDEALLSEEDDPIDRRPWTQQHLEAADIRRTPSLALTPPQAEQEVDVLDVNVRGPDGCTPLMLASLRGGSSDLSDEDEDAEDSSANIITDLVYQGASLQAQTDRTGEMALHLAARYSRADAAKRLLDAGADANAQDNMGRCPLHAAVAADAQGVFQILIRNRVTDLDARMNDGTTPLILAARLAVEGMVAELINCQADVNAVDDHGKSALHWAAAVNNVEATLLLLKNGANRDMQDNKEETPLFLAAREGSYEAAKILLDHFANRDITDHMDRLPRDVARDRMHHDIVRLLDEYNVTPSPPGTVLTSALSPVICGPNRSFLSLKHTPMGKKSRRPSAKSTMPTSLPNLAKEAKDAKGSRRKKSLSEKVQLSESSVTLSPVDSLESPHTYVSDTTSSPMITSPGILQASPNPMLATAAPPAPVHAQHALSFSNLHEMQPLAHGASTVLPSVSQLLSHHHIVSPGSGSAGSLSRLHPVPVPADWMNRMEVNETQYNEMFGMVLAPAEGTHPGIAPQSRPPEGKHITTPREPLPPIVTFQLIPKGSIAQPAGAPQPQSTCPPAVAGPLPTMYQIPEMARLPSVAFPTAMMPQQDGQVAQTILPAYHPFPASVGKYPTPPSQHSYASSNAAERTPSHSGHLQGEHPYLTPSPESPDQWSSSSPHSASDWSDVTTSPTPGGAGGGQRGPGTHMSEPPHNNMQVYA

[6] = target: Pro-neuregulin-1, membrane-bound isoform (Homo sapiens) (UniProt Q02297); assay: small molecules binding neuregulin-1 protein – biochemical, small-molecule microarray, fluorescence 635/667, psychiatric disease protein project, primary screen (AID 1075); conditions: NRG1 binding, 635 nm fluorescence, higher = more signal;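 also: score combines 667 nm spot fluorescence with signal to noise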
Sequence of Pro-neuregulin-1, membrane-bound isoform (Homo sapiens) (Q02297 whole entry, looked up, the tested form may be a part, canonical isoform): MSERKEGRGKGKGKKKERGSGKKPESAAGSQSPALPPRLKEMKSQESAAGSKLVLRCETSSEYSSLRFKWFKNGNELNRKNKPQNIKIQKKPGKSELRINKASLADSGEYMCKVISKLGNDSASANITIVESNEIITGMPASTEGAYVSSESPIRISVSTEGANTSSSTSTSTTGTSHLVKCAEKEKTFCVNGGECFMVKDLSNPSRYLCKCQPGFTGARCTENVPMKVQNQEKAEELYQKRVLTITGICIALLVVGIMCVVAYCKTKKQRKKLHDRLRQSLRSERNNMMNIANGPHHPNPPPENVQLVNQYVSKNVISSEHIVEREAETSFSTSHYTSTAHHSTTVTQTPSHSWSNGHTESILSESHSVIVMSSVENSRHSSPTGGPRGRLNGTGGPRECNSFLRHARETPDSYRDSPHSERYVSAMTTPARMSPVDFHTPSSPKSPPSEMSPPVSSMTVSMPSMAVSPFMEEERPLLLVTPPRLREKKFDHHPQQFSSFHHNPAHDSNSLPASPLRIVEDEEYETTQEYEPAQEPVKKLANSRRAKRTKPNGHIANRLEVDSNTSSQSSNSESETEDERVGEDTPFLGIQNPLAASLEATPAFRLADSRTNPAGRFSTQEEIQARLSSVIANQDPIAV

[7] = tested on: Neuregulin-1 EGF-like domain; assay: small molecules binding NRG1 EGF domain – biochemical, small-molecule microarray, 635 nm fluorescence, primary screen (AID 1081); conditions: higher = more signal;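 also: binding of the protein to compounds printed on small-molecule microarray slides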
[8] = FRG1 expression reporter modulators in myotubes – cell-based, C2C12 myotubes, firefly/Renilla luciferase, luminescence, FRG1 inhibition for FSHD, primary screen (AID 1084); conditions: FRG1 promoter luciferase, higher = more signal, called active from +8 up or from −8 down
[9] = small molecules captured by biotinylated probe aFST – biochemical, small-molecule microarray, fluorescence 635/667, stem cell growth factor project, primary screen (AID 1086); conditions: higher = more signal;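 also: score merges 667 nm fluorescence with signal-to-noise of each printed compound spot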
[10] = binders of probe aHhip on microarray, primary screen, stem cell growth factor project, biochemical, small-molecule microarray, fluorescence 635/667 (AID 1087); conditions: higher = more signal;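 also: score merges spot fluorescence at 667nm with spot signal to noise ratio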
[11] = tested on: PRMT1 (protein arginine N-methyltransferase 1); assay: small molecules binding arginine methyltransferase PRMT1 – biochemical, small-molecule microarray, 635 nm fluorescence, primary screen (AID 1088); conditions: higher = more signal;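 also: binding of Prmt1 protein to compounds spotted on small-molecule microarray slides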
[12] = growth effects on S. cerevisiae YJM789 – YJM789 clinical isolate, OD600, 24 h, basal, primary screen (AID 1089); conditions: higher = more signal, called active from +8 up or from −8 down;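 also: growth of clinical yeast isolate S. cerevisiae YJM 789 seeded 1000 cells per well; test concentration not given here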
[13] = S. pombe growth modifiers, basal conditions – strain 972, OD600, 24 h, no modulator, primary screen (AID 1090);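 also: basal condition with compound alone and no growth modifier present; test concentration not given here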; conditions: S. pombe 972 growth, higher = more signal, called active from +8 up or from −8 down
[14] = budding yeast growth modifiers under rapamycin – strain BY4716, OD600, 96 h, primary screen (AID 1091); also: test concentration not given here; conditions: S. cerevisiae BY4716 + rapamycin, higher = more signal, called active from +8 up or from −8 down
[15] = target: Torsin-1A-interacting protein 2 (Homo sapiens) (UniProt Q8NFQ8); assay: small molecules binding lysate-expressed LULL1 – cell lysate, human LULL1 lysate, 635/667 nm fluorescence, primary screen (AID 1092); conditions: small-molecule microarray, hLULL1 lysate binding, 635 nm fluorescence; higher = more signal;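 also: probe is lysate of COS7 cells overexpressing human LULL1; score merges per-feature 667 nm fluorescence with signal-to-noise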
Sequence of Torsin-1A-interacting protein 2 (Homo sapiens) (Q8NFQ8 whole entry, looked up): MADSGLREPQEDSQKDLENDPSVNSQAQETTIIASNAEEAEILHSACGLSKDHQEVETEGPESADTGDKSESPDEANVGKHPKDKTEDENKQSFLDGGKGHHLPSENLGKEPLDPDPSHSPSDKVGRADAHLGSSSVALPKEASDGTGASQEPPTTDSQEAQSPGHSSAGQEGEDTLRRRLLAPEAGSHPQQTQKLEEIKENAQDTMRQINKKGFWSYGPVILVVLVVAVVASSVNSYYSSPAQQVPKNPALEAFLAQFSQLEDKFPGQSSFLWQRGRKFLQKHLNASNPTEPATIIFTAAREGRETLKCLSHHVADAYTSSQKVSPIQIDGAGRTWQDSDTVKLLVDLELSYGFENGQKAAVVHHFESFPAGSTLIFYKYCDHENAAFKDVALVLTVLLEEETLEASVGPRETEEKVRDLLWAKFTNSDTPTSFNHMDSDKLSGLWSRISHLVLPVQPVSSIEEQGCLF

[16] = optical density change of DRC41 E. coli – strain DRC41, OD650, 24 h, E. coli filamentation project, primary screen (AID 1093);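 also: MC1000 strain lacking acrAB efflux and sulA so SOS filamentation is blocked; test concentration not given here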; conditions: E. coli DRC41 growth, higher = more signal, called active from +8 up or from −8 down
[17] = probe aLefty2 binding to arrayed compounds – biochemical, biotinylated probe, 635/667 nm fluorescence, primary screen (AID 1094); conditions: small-molecule microarray, higher = more signal;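 also: score merges spot fluorescence near 667 nm with spot signal-to-noise ratio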
[18] = tested on: Noggin (protein binding on small-molecule microarray); assay: small molecules binding Noggin protein – biochemical, 635/667 nm fluorescence, primary screen (AID 1095); conditions: 635 nm fluorescence, higher = more signal;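 also: score merges 667 nm feature fluorescence with signal to noise over triplicate slides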
[19] = target: Neurogenic locus notch homolog protein 3 (Homo sapiens) (UniProt Q9UM47); assay: small molecules binding NOTCH3 protein – biochemical, 635/667 nm fluorescence, primary screen (AID 1096); conditions: small-molecule microarray, 635 nm fluorescence, higher = more signal
[20] = probe aEGFR binding to arrayed compounds – biochemical, biotinylated probe, 635/667 nm fluorescence, primary screen (AID 1097); conditions: small-molecule microarray, higher = more signal;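 also: probe is a biotinylated anti-EGFR antibody binding compounds printed on slides; score combines fluorescence near 667 nm and signal to noise of each spot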

SMILES | composite z-score [1] | composite z-score [2] | composite z-score [3] | composite z-score [4] | composite z-score [5] | composite z-score [6] | composite z-score [7] | z-score [8] | composite z-score [9] | composite z-score [10] | composite z-score [11] | z-score [12] | z-score [13] | z-score [14] | composite z-score [15] | z-score [16] | composite z-score [17] | composite z-score [18] | composite z-score [19] | composite z-score [20]
CCCC[C@@H](O)C1=C(COc2ccccc2)C[C@H]2C(=O)N(C)C(=O)[C@H]2[C@H]1CO | -0.417 | -0.33 | -0.128 | -0.167 | -0.23 | -0.665 | -0.609 | -1.64 (inactive) | -0.346 | -0.261 | 0.129 | -2.42 (inactive) | -1.79 (inactive) | -0.561 (inactive) | -0.988 | 1.31 (inactive) | -0.247 | 0.273 | -0.242 | -0.225
O=C(NCC(F)(F)F)[C@@H]1c2ccccc2C(=O)N(Cc2ccc(OC(F)(F)F)cc2)[C@H]1c1ccc(CO)cc1 | -0.0966 | 0.661 | -0.0595 | 0.41 | 0.8 | 1.33 | 1.1 | -1.76 (inactive) | 0.208 | -0.25 | 1.53 | -0.54 (inactive) | -0.046 (inactive) | -1.1 (inactive) | 1.81 | 0.583 (inactive) | -0.143 | 0.575 | 0.0891 | -0.0978
CC=CC(O)C1C=CC2C(=O)N(c3ccccc3)C(=O)C2N1Nc1ccccc1F (stereo not given) | 0.968 | 0.0233 | 0.384 | 0.547 | 0.264 | 0.82 | 1.36 | 0.584 (inactive) | 1.07 | 0.0001 | 0.841 | -0.0071 (inactive) | 1.4 (inactive) | 0.741 (inactive) | 3.08 | -0.463 (inactive) | 0.535 | -0.592 | -0.411 | 0.312

Source: PubChem BioAssay
